# Most compounds without a hit are left out; they make up all but 5.3% or so of the library.
# Tau fluor cs: counter-screen for tau fibril formation inhibitors; tau K18 P301L Alexa594 fluorescence, heparin fibrillization; Potency, µM (highest dose often 57.7 µM), for inactives: at the highest dose activity change, negative = decrease; hit rate 0.93% among 280,000; also: potency is read from the fitted curve at half-maximal effect; nearly all actives have a fitted effect of over 55% in size
#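 Human tau K18 P301L (15 uM unlabeled, 0.24 uM Alexa 594-labeled) in 100 mM sodium acetate pH 7 with 20 uM heparin, 6 hr at 37 C. ThT 30 uM added, 1 hr ambient; Alexa 594 FP and total fluorescence read at 555/632 nm.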
# Sfp inh: Sfp phosphopantetheinyl transferase inhibition | Biochemical Sfp PPTase activity, qHTS | hit rate 3.5% among 310,000 | Q9F4F7 | Potency, µM, for the others: largest response in the series, negative = inhibition, hits mostly inhibitors;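 also: the enzyme is Sfp with the accession as filed and its product quenches rhodamine fluorescence; potency is read from the fitted curve at half-maximal effect; 0% = enzyme reaction without inhibitor and -100% = no enzyme wells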
#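 Buffer: 50 mM Hepes-Na pH 7.6, 10 mM MgCl2, 0.01% Nonidet P-40, 0.01% BSA. Enzyme 15 nM, pre-exposed to compound 15 min; substrates then added and fluorescence change tracked over 30 min.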
# JMJD2E inh: blocks human JMJD2E demethylase activity; B2RXH2; JMJD2E catalytic domain, FDH-coupled NADH fluorescence (FDH is formaldehyde dehydrogenase); Potency, µM (titrated, usually from 57.1 µM), for the others: at the highest dose activity change, negative = inhibition, most hits filed as inhibitors; hit rate 1.6% among 230,000; active = well fitted inhibition curve with a large enough effect, not every such curve was filed as active; inconclusive = small, poorly fitted or top-dose-only effect, or another doubt; inactive = no such curve, though single readings can be large or run the other way;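 also: potency is read from the fitted curve at half-maximal effect; 0% = wells with enzyme and -100% = buffer wells without enzyme; nearly all actives have a fitted effect of over 50% in size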
# Target sequence (B2RXH2 1-337 limits assumed): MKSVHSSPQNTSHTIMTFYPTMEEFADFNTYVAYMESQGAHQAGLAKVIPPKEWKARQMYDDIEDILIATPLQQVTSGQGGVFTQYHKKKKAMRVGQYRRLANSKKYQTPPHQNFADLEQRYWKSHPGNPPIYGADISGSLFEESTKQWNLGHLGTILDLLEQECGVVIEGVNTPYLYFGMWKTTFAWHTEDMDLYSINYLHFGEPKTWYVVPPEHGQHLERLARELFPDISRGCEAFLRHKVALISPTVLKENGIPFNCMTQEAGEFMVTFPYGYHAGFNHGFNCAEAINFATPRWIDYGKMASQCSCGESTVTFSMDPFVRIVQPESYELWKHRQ
# Tau fibril FP: blocks human tau fibril formation measured by polarization. P10636. K18 P301L tau heparin fibrillization, Alexa594 FP, 6 h. Potency, µM (top dose mostly 57.7 µM), without a hit: at the top dose activity, negative = inhibition, usual class: inhibitors. hit rate 0.39% among 280,000; also: potency is read from the fitted curve at half-maximal effect; nearly all actives have a fitted effect of over 55% in size
# Target sequence (P10636 561-689 P618L limits assumed): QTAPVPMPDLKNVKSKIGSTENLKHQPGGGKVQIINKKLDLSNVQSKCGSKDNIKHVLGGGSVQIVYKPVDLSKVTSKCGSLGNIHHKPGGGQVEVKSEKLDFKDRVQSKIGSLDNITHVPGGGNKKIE
#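 K18 P301L tau (15 uM unlabeled/0.24 uM Alexa 594-labeled, final) + compound + heparin 20 uM final; 100 mM NaOAc pH 7; 6 hr 37 C; ThT 30 uM final added, 1 hr RT; FP ex 555/em 632 nm.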
# Coupling enz: coupling enzyme interference in Giardia aldolase counter-screen | coupling enzyme system counterscreen, AmpLite Red fluorescence | AID 2472 | hit rate 0.67% among 290,000 | activity change, negative = inhibition, % at 58.2 µM, hits read low; in the data active = activity change below about -30%
#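 Counterscreen lacking aldolase: glyceraldehyde-3-phosphate coupling-enzyme reagent preincubated 10 min at RT with compound (at 57.5 uM final), then substrate/coupling system with AmpLite Red added; fluorescence read at 525/598 nm after 20 min RT.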
# Tau ThT inhib: tau fibrillization inhibition (ThT binding); P10636; recombinant tau K18 P301L, heparin-induced fibrillization, ThT fluorescence; Potency, µM (highest dose often 57.4 µM), without a hit: top-dose activity, negative = inhibition, most hits filed as inhibitors; hit rate 2.1% among 270,000; also: potency is read from the fitted curve at half-maximal effect; nearly all actives have a fitted effect of over 55% in size
#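 Fibril formation assay: tau K18 P301L at 15 uM with trace Alexa 594 label, heparin inducer 20 uM, pH 7 sodium acetate buffer, 37 C for 6 hr; endpoint ThT signal.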
# An asterisk follows results filed as active; u = inconclusive; x = no result given; [ ] = dose if it differs, or a comment. Unless noted, calls follow the shape of the dose curve; as a rule, active = well fitted curve in the direction sought with a large enough effect; inconclusive = small, poorly fitted or top-dose-only effect, or another doubt; inactive = no such curve, though single readings can be large; an effect the other way counts as inactive or inconclusive. Unless noted, % is scaled to controls: 0 for no effect and ±100 for the full control effect.
SMILES,Tau fluor cs,Sfp inh,JMJD2E inh,Tau fibril FP,Coupling enz,Tau ThT inhib
CCOC(=O)c1cc(CC)sc1NC(=O)CN1CCN(C(=O)c2ccco2)CC1,x,40µM*,x,x,x,x
O=C(CSC(=S)N1CCCC1)N1CCN(S(=O)(=O)c2cccc([N+](=O)[O-])c2)CC1,x,50µM*,x,x,x,x
Cc1ccc([N+](=O)[O-])cc1-c1ccc(/C=C(\C#N)c2[nH]nc(N)c2C#N)o1,u,-20%,6%,u,-1,8.9µM*
C=CCNC(=S)Nc1ccc(C)c(S(=O)(=O)N2CCCCC2)c1,-20%,20%,6%,-15%,-1,11%
Cc1ccccc1-n1sc2cc(F)ccc2c1=O,-14%,0.56µM*,11µM*,25µM*,4,10µM*
O=C(Oc1ccc(Br)cc1C(=S)N1CCCC1)c1ccccc1F,-22%,45µM*,-17%,-12%,0,u
Cc1sc(N)c(C(=O)c2ccccc2)c1C,-15%,16µM*,-9%,-16%,1,u
CC1(C)CC(=O)C2=C(C1)Nc1ccccc1S2,-27%,0%,4%,6%,4,u
CCCC[C@@H]1CCCO[C@@](C(=O)NCCOC)(C(F)(F)F)C1,x,5%,x,x,0,x
CCC(C)(C)C1CCc2c(sc(N)c2C(N)=O)C1 (stereo not given),-24%,-26%,-13%,-8%,-1,u
COc1c(C)cccc1C(=O)NC(=S)Nc1cccc2nsnc12,-27%,u,22%,u,-9,25µM*
Cc1ccc(CNC(=O)c2cc3c(=O)n(C)c4ccccc4c3n2C)o1,-4%,56µM*,u,-5%,3,-7%
CC(=O)c1ccc(-n2c(-c3cc(-c4ccco4)[nH]n3)n[nH]c2=S)cc1,-18%,50µM*,-8%,-2%,0,u
CC(=O)c1cccc(NC(=O)COC(=O)c2ccc(S(C)(=O)=O)c([N+](=O)[O-])c2)c1,u,5%,2%,3%,0,u
COc1cc2c(cc1OC)C(c1ccccc1[N+](=O)[O-])N(C(C)=O)CC2 (stereo not given),x,45µM*,x,x,2,x
Cc1cc(C)c2c(=O)n(CC(=O)NCCCN3CCN(c4ccccc4F)CC3)sc2n1,-24%,4.5µM*,28µM*,u,4,14µM*
Cc1ccc(NC(=O)Cn2sc3nc(C)cc(C)c3c2=O)c(Cl)c1,-9%,2.8µM*,u,u,1,28µM*
O=c1[nH]c(CSc2cccc[n+]2[O-])nc2ccccc12,-5%,45µM*,1%,-4%,-1,-9%
Cc1ccc(Nc2c(-c3ccccc3)nc3cnccn23)cc1,-22%,11%,u,12%,3,-5%
COC(=O)C1=C(C)N=C2SC(C#N)=C(N)N2C1c1ccc(OCc2ccccc2)cc1 (stereo not given),7.9µM*[quencher],1%,-13%,u,-1,u
COc1ccc(/C(C)=N/Nc2nc(C)c(C(C)=O)s2)cc1,x,-19%,x,x,0,x
S=C(Nc1cccc(Cl)c1)NC1CCCCC1,-23%,9%,8%,-6%,0,-10%
CCOc1ccccc1CNC(=O)C1CCCN(c2ncnc3onc(-c4ccc(F)cc4)c23)C1 (stereo not given),-20%,x,x,-9%,x,-10%
COc1ccccc1Nc1c([N+](=O)[O-])cc(C)cc1[N+](=O)[O-],-27%,4%,2%,1%,1,-20%
COc1ccc2c(c1)c(CC(=O)NCc1ccc3c(c1)OCO3)c(C)n2C(=O)c1ccc(Cl)cc1,0%,0%,-17%,0%,6,0%
SMILES,Tau fluor cs,Sfp inh,JMJD2E inh,Tau fibril FP,Coupling enz,Tau ThT inhib
N#CCCn1c(=O)c(-c2cccs2)nc2cnc(N3CCOCC3)nc21,x,29%,x,x,3,x
O=C(N/N=C/c1cc2c(cc1Br)OCO2)c1ccccn1,-9%,-9%,u,-4%,2,-10%
Cc1c(Cl)c(C(=O)NNC(=S)Nc2ccccc2)nn1C,-8%,5%,10µM*,0%,1,-14%
COc1ccc(CCNC(=O)CSc2nnc(-c3ccco3)c(-c3ccco3)n2)cc1OC,x,20µM*,x,x,-13,x
Nc1ccc(-c2n[nH]c(=O)c3ccccc23)cc1N,-10%,14µM*,u,7%,0,u
COc1ccc(/C=C2/Sc3ccc(C(=O)NCCCN4CCOCC4)cc3NC2=O)cc1OC,x,-3%,x,x,-3,x
COc1ccc(C(=O)Oc2ccc(C(=S)N3CCOCC3)cc2)cc1,-25%,22µM*,u,u,1,u
O=C(CNS(=O)(=O)c1ccccc1)OCC(=O)c1ccc(Br)cc1,x,-3%,x,x,2,x
Cc1cc(Cl)ccc1OCC(=O)Nc1c(C(=O)c2ccccc2)oc2ccccc12,-11%,x,x,-5%,x,-7%
CC1(C)OC(C(O)(c2cc(F)c(F)c(F)c2)c2cc(F)c(F)c(F)c2)C(C(O)(c2cc(F)c(F)c(F)c2)c2cc(F)c(F)c(F)c2)O1 (stereo not given),-21%[11.6 µM],-5%,x,-8%[11.6 µM],0,-5%[11.5 µM]
O=C1C2CCCN2C(c2ccccc2)N1c1nccs1 (stereo not given),-3%,50µM*,0%,2%,-2,-1%
CCn1nc(C)cc1-c1n[nH]c(=S)n1N,-6%,45µM*,-3%,4%,-2,-7%
CCCCCCCC/C=C\CCCCCCCCOC[C@H](COP(=O)([O-])OCC[N+](C)(C)C)OC(C)=O,-8%,6%,-4%,-3%,0,-9%
Cc1cc(C)n(CCC(=O)N/N=C/c2c(O)ccc3ccccc23)n1,u,u,0.2µM*,12%,-21,-3%
CCc1ccc(NC(=O)c2ccc(F)c(S(=O)(=O)NCc3ccc(Cl)c(Cl)c3)c2)cc1,-21%,x,x,u,x,14%
O=C1CC(c2ccco2)CC(O)=C1C=Nc1ccc(Br)cc1 (stereo not given),-9%,56µM*,u,-5%,1,u
CC(=O)c1ccc(N2CCN(c3ncccn3)CC2)c([N+](=O)[O-])c1,x,-11%,x,x,1,x
COc1ccc(CCn2c(Br)nc3c2c(=O)[nH]c(=O)n3C)cc1,5%,5%,5%,4%,5,4%
COC(=O)Nc1ccc(S(=O)(=O)N2CCCCC2C(=O)NCc2ccco2)cc1 (stereo not given),-4%,11%,-2%,-3%,2,0%
Cc1ccccc1NC(=S)/C(=C(\[O-])c1ccc(C)c([N+](=O)[O-])c1)[n+]1ccccc1,-17%,-19%,-5%,2%,-2,u
COc1ccc(C)cc1NC(=O)Nc1nnc(N2CCCCC2)s1,-12%,x,x,4%,x,-5%
O=C(O)c1ccc(/C=C/c2ccc3cccc(O)c3n2)cc1,-16%,40µM*,8.9µM*,4%,-23,-3%
CCOc1ccc(/C=C/C2=Cc3c(sc(NC(=O)CSc4n[nH]c(N)n4)c3C#N)C(C)(C)C2)cc1,u,40µM*,-2%,-14%,0,14µM*
COc1ccc(NC(=O)c2cc(S(=O)(=O)N3CCCCC3)ccc2N2CCCCC2)cn1,-13%,-18%,u,-11%,-35*,-5%

# From PubChem BioAssay
